The whole screen tested about 1,400 compounds, of which about 380 (27%) were called active.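 The calls were made as follows: active = mean inhibition above 50% across duplicate retests at 10 µM; inactive = the rest.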 Some of the results follow.
experiment: yeast NALP1 reporter signal suppression – S. cerevisiae, luminescence, single concentration, NALP1 inhibitor project, confirmation (AID 488841);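 also: plate controls were DMSO in galactose medium for no effect and cells in plain SD medium for full effect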; conditions: S. cerevisiae NALP1/ASC/Caspase-1 reporter, beta-gal luminescence; at 10 µM; active compounds read high

Compound	inhibition
N=c1ccn(Cc2ccc(Cl)cc2Cl)cc1	35.2% (inactive)
COc1ccnc(N2CCN(c3ccccc3)CC2)c1C#N	53.9% (active)
Nc1ccc(C(=O)c2cccs2)cc1	44% (inactive)
O=C1CCCc2ccccc2N1Cc1ccc(Cl)cc1Cl	28.2% (inactive)
CCCn1c(-c2cccnc2Cl)nc2cc(Cl)c(Cl)cc21	41.4% (inactive)
COc1ccc(N2CCN(CC(=O)NC(=O)NCc3ccco3)CC2)cc1	28.6% (inactive)
CC(C)c1nc(SCC(=O)Nc2ccc3c(c2)OCCO3)n[nH]1	19.3% (inactive)
Cc1ccc(C(=O)/C=C/c2cn(CC(O)CN3CCOCC3)c3ccccc23)cc1 (configuration not stated)	39.7% (inactive)
COC(=O)c1ccccc1NC(=O)C1CCN(C(=O)c2cc(OC)cc(OC)c2)CC1	20.4% (inactive)
CCOc1ccc(C(=O)C(CN2CCOCC2)c2ccccc2)cc1 (configuration not stated)	51.9% (active)
O=C(O)c1ccc(S(=O)(=O)/N=C2\C=C(Nc3ccccc3F)C(=O)c3ccccc32)cc1	98.8% (active)
O=C(NCCc1csc(-c2ccccc2)n1)c1ccc(Br)o1	57.4% (active)
Cc1ccc2sc(N(CCCN(C)C)C(=O)CCS(=O)(=O)c3ccccc3)nc2c1C	88.8% (active)
Cc1ccc(Sc2nnc(Cc3ccccc3)c3ccccc23)cc1	38.2% (inactive)
CS(=O)(=O)N(CC(=O)Nc1ccccc1Sc1ccccc1)C1CCCCC1	-0.35% (inactive)
COc1ccc(N2C(=O)C3[C@@H](C2=O)C2(Cl)C(Cl)=C(Cl)C3(Cl)C2(OC)OC)cc1 (some centres not stated)	42% (inactive)
CNc1ccc(/C=C/C(=O)c2ccc3c(c2)OCCO3)cc1[N+](=O)[O-]	52.8% (active)
COc1ccc(-c2cc(-c3cc(OC)ccc3O)[nH]n2)cc1	49.4% (inactive)
N#Cc1cnn(-c2ncnc3sc4c(c23)CCCC4)c1N	33.3% (inactive)
COC(=O)c1ccc(C(=O)OC)c(NC(=O)COC(=O)C2CCCCC2)c1	7% (inactive)
COCCN=C1Sc2nc3ccc(C)cc3cc2CN1Cc1ccco1	45.9% (inactive)

Compound	inhibition
Clc1ccc(CO/N=C2\CCCc3nonc32)c(Cl)c1	44.9% (inactive)
CCSc1nnc(NC(=O)c2ccccc2)s1	83.2% (active)
COc1cc(C=O)ccc1Oc1nnnn1-c1ccccc1	35% (inactive)
Cc1noc2ncc(C(=O)c3cc(F)ccc3O)cc12	17.8% (inactive)
O=C(O)CCCCc1nc2ccccc2s1	14.6% (inactive)
CC1CCN(CCOc2ccc(Cl)c(Cl)c2)CC1	43.7% (inactive)
O=C1NC(c2ccccc2)Nc2c1sc(=S)n2-c1ccccc1 (configuration not stated)	25.1% (inactive)
CC(C)C(=O)c1cc2c(cc1NC(=O)Nc1cccc3ccccc13)OCCO2	28.3% (inactive)
Clc1cccc(OCCN2CCN(CCOc3cccc(Cl)c3)CC2)c1	60.4% (active)
CCOC(=O)/C(=N\Nc1ccc(Cl)cc1)c1csc(Nc2ccccc2)n1	27.4% (inactive)
Nc1c(C(=O)NCc2ccc3c(c2)OCO3)nnn1-c1ccc(OC(F)(F)F)cc1	31.3% (inactive)
Cc1oc(-c2ccccc2Cl)nc1CSc1nc2c(c(=O)[nH]1)CCC2	31.5% (inactive)
COc1cc(C2SCC(=O)N2CCCN(C)C)cc(OC)c1OC (configuration not stated)	17.5% (inactive)
Cn1cc(C(=O)NCc2ccc(F)cc2)c(=O)c2cc(S(=O)(=O)N3CCCCC3)ccc21	32.6% (inactive)
CCOC(=O)N1CCN(c2c(NCCOC)c(=O)c2=O)CC1	26.4% (inactive)
CN(C)C(=N)c1n[nH]nc1SCc1ccccc1	19.9% (inactive)
O=S(=O)(c1ccc(Br)cc1)N1CCCN(Cc2cccc(F)c2)CC1	59.5% (active)
Cc1cc(C(=O)COC(=O)c2ccc[nH]c2=O)c(C)n1-c1ccc(F)cc1	39% (inactive)
CC1(C)CCSC(/C=C/c2ccccc2)=N1	84% (active)
COc1ccccc1OCCN1CSC(=S)N(C)C1	47% (inactive)
CCOc1nnc(C)c2c(C)n(-c3cccc(Cl)c3)nc12	25.5% (inactive)

Compound	inhibition
CCOC(=O)C(=CNNc1ccsc1C(=O)OC)C(=O)OCC	37.1% (inactive)
CC(=O)Nc1ccc2nc(CN3CCC(CO)(CCc4ccccc4)CC3)ccc2c1	34.5% (inactive)
CCN(CC)CCCOc1ccc(Cl)c(Cl)c1	44.2% (inactive)
O=C(Nc1cccc(F)c1)c1ccc(CSc2ccccc2)o1	37.8% (inactive)
COc1ccc(CCn2c(C(C)C)nc3c(c(=O)c4ccccc4n3C)c2=O)cc1	25.9% (inactive)
COc1ccc(-c2noc(CCC(=O)N3CCC(C)CC3)n2)cc1	48% (inactive)
Cc1ccc(/C(N)=N/OC(=O)c2ccc3c(c2)OCO3)cc1	77.3% (active)
CCCCOc1ccc(C(=O)CCN2CCCCC2)cc1	41.4% (inactive)
CC(C)NC(=O)c1ccc(COCC(F)(F)F)cc1	41.5% (inactive)
Cc1cccc(OCCCSc2nc3ccc(C)cc3[nH]2)c1	56.4% (active)
Cc1ccc(OC(=S)Nc2ccc(O)cc2)cc1	90.7% (active)
CCCc1cc(C(=O)O)c2ccccc2n1	27.6% (inactive)
COC(=O)/C=C/C(=O)Nc1cccc(C(F)(F)F)c1	56.3% (active)
CCc1ccc(C(=O)NCc2ccc(Cl)cc2Cl)cc1	57.4% (active)
CC(C)Oc1ccc(OCCNC2CCCC2)cc1	35.8% (inactive)
CC(=O)Nc1cccc(OCCCNC(=O)C2CCC2)c1	28.2% (inactive)
Cc1ccc2occ(C(=O)c3ccco3)c(=O)c2c1	58.4% (active)
O=C(NC1CCCCC1)c1noc2c1CCCCC2	70.2% (active)
COc1cc(C2Nc3ccccc3C(=O)N2c2ccccc2)ccc1O (configuration not stated)	27.3% (inactive)
COc1ccc(C2SCC(=O)N2CCCN(C)C)cc1 (configuration not stated)	35% (inactive)

— PubChem BioAssay AID488841 (Sanford-Burnham Center for Chemical Genomics, 2010)
